Assay results: the supplement of paper PMC12645437, “Orthogonal IMiD-Degron Pairs Induce Selective Protein Degradation in Cells” (ACS Chemical Biology, 2025)
The full ranking holds about 8,300 sequences; the median of “log2 fold change of degron read counts, EGFP-low vs EGFP+ sorted cells (limma voom), compound-induced degradation” is about -1.1, and the highest 2% start at about 3.2. This excerpt belongs to a sample that is enriched for the highest values.

Biological target: T1, CRBN, Q96SW2
T1 chain: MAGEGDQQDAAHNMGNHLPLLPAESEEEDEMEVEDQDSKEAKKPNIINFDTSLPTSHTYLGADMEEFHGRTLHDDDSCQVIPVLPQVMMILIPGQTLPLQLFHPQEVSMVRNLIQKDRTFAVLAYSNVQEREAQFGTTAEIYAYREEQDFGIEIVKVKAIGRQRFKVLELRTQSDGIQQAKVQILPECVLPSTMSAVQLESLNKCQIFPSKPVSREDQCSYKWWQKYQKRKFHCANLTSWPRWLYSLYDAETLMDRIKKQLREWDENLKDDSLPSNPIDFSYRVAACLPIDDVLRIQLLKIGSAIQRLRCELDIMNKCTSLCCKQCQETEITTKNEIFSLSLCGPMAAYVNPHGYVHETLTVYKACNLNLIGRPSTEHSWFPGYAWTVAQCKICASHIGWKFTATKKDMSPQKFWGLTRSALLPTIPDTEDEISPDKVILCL
Assay: log2 fold change of degron read counts, EGFP-low vs EGFP+ sorted cells (limma voom), compound-induced degradation; higher = more compound-induced degradation of the degron-EGFP fusion; degrons are variants of IKZF1/3 zinc finger 2; compound dose not given here
Conditions: Jurkat, 18 h
Experimental: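 Pooled library of 8380 IKZF3 ZF2 degron mutants (positions 146-167 varied within the IKZF3 130-189 degron; only the varied core is printed, flanks not printed) fused to EGFP with IRES-mCherry, lentivirally expressed in Jurkat cells. mCherry+ cells were treated with one IMiD compound for 18 h (dose not stated) and FACS-sorted into EGFP-low and EGFP+ populations. Degron sequences were counted by NGS, and log2FC (EGFP-low vs EGFP+) was estimated by limma voom over 3 biological replicates.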

[1] = compound: compound 19 (5-tert-butyl-thalidomide)
[2] = compound: compound 22 (5-morpholino-thalidomide)
[3] = compound: compound 33 (diphenyl IMiD analogue)
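Note: pooled lentiviral library of zinc finger degron-EGFP fusions in mCherry-positive Jurkat cells, FACS-sorted after compound exposure, with degron abundance counted by next-generation sequencing.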

B1: 46F_47H_49N_50I_52G_53A_54C_55F_67L_, Q9UKT9 (peptide)
chain: FHCNICGACFTQKGNLLRHIKL
[1]
  log2 fold change of degron read counts: 1.16
[2]
  log2 fold change of degron read counts: 1.39
[3]
  log2 fold change of degron read counts: 0.659
compound: thalidomide
  log2 fold change of degron read counts: -0.53

B2: 46F_47G_49N_50Q_52G_53H_54W_55F_67L_, Q9UKT9 (peptide)
chain: FGCNQCGHWFTQKGNLLRHIKL
[1]
  log2 fold change of degron read counts: -0.98
[2]
  log2 fold change of degron read counts: -1.42
[3]
  log2 fold change of degron read counts: -1.2
compound: thalidomide
  log2 fold change of degron read counts: -0.959

B3: 46F_47N_49P_50Q_52G_53A_54G_55F_67L_, Q9UKT9 (peptide)
chain: FNCPQCGAGFTQKGNLLRHIKL
[1]
  log2 fold change of degron read counts: -0.184
[2]
  log2 fold change of degron read counts: -2.36
[3]
  log2 fold change of degron read counts: -1.35
compound: thalidomide
  log2 fold change of degron read counts: -2.07

B4: 46F_47E_49E_50I_52G_53A_54C_55F_67L_, Q9UKT9 (peptide)
chain: FECEICGACFTQKGNLLRHIKL
[1]
  log2 fold change of degron read counts: 0.505
[2]
  log2 fold change of degron read counts: -1.14
[3]
  log2 fold change of degron read counts: 1.9
compound: thalidomide
  log2 fold change of degron read counts: 2.35

B5: 46F_47M_49E_50I_52G_53A_54C_55F_67L_, Q9UKT9 (peptide)
chain: FMCEICGACFTQKGNLLRHIKL
[1]
  log2 fold change of degron read counts: 0.319
[2]
  log2 fold change of degron read counts: 0.12
[3]
  log2 fold change of degron read counts: 2.53
compound: thalidomide
  log2 fold change of degron read counts: 1.09

B6: 46F_47S_49E_50I_52G_53A_54C_55F_67L_, Q9UKT9 (peptide)
chain: FSCEICGACFTQKGNLLRHIKL
[1]
  log2 fold change of degron read counts: 3.31
[2]
  log2 fold change of degron read counts: 2.47
[3]
  log2 fold change of degron read counts: 2.56
compound: thalidomide
  log2 fold change of degron read counts: 1.4

B7: 46F_47V_49E_50I_52G_53A_54C_55F_67L_, Q9UKT9 (peptide)
chain: FVCEICGACFTQKGNLLRHIKL
[1]
  log2 fold change of degron read counts: 0.542
[2]
  log2 fold change of degron read counts: 1.78
[3]
  log2 fold change of degron read counts: 2.28
compound: thalidomide
  log2 fold change of degron read counts: 2.75

B8: 46F_47R_49E_50I_52G_53A_54C_55F_67L_, Q9UKT9 (peptide)
chain: FRCEICGACFTQKGNLLRHIKL
[1]
  log2 fold change of degron read counts: 0.0911
[2]
  log2 fold change of degron read counts: -0.251
[3]
  log2 fold change of degron read counts: 1.83
compound: thalidomide
  log2 fold change of degron read counts: 1.53

B9: 46F_47G_49E_50I_52G_53A_54C_55F_67L_, Q9UKT9 (peptide)
chain: FGCEICGACFTQKGNLLRHIKL
[1]
  log2 fold change of degron read counts: 3.4
[2]
  log2 fold change of degron read counts: 2.93
[3]
  log2 fold change of degron read counts: 2.06
compound: thalidomide
  log2 fold change of degron read counts: 1.14

B10: 46F_47T_49E_50I_52G_53A_54C_55F_67L_, Q9UKT9 (peptide)
chain: FTCEICGACFTQKGNLLRHIKL
[1]
  log2 fold change of degron read counts: 1.77
[2]
  log2 fold change of degron read counts: 2.36
[3]
  log2 fold change of degron read counts: 2.49
compound: thalidomide
  log2 fold change of degron read counts: 2.86

B11: 46F_47K_49E_50I_52G_53A_54C_55F_67L_, Q9UKT9 (peptide)
chain: FKCEICGACFTQKGNLLRHIKL
[1]
  log2 fold change of degron read counts: -0.172
[2]
  log2 fold change of degron read counts: -3.02
[3]
  log2 fold change of degron read counts: -3.63
compound: thalidomide
  log2 fold change of degron read counts: -0.785

B12: 46F_47D_49E_50I_52G_53A_54C_55F_67L_, Q9UKT9 (peptide)
chain: FDCEICGACFTQKGNLLRHIKL
[1]
  log2 fold change of degron read counts: 1.52
[2]
  log2 fold change of degron read counts: -0.309
[3]
  log2 fold change of degron read counts: 0.629
compound: thalidomide
  log2 fold change of degron read counts: 0.633

B13: 46F_47Q_49E_50I_52G_53A_54C_55F_67L_, Q9UKT9 (peptide)
chain: FQCEICGACFTQKGNLLRHIKL
[1]
  log2 fold change of degron read counts: 1.23
[2]
  log2 fold change of degron read counts: 3.08
[3]
  log2 fold change of degron read counts: 2.71
compound: thalidomide
  log2 fold change of degron read counts: 3.48

B14: 46F_47C_49E_50I_52G_53A_54C_55F_67L_, Q9UKT9 (peptide)
chain: FCCEICGACFTQKGNLLRHIKL
[1]
  log2 fold change of degron read counts: 2.78
[2]
  log2 fold change of degron read counts: 2.06
[3]
  log2 fold change of degron read counts: 2.71
compound: thalidomide
  log2 fold change of degron read counts: 2.24

B15: 46F_47Y_49E_50I_52G_53A_54C_55F_67L_, Q9UKT9 (peptide)
chain: FYCEICGACFTQKGNLLRHIKL
[1]
  log2 fold change of degron read counts: 3.73
[2]
  log2 fold change of degron read counts: 3.6
[3]
  log2 fold change of degron read counts: 2.92
compound: thalidomide
  log2 fold change of degron read counts: 1.43

B16: 46F_47Y_49N_50I_52G_53A_54F_55F_67L_, Q9UKT9 (peptide)
chain: FYCNICGAFFTQKGNLLRHIKL
[1]
  log2 fold change of degron read counts: 1.22
[2]
  log2 fold change of degron read counts: 1.41
[3]
  log2 fold change of degron read counts: 0.651
compound: thalidomide
  log2 fold change of degron read counts: -0.835

B17: 46F_47Y_49E_50Q_52G_53A_54E_55F_67L_, Q9UKT9 (peptide)
chain: FYCEQCGAEFTQKGNLLRHIKL
[1]
  log2 fold change of degron read counts: -0.252
[2]
  log2 fold change of degron read counts: -0.709
[3]
  log2 fold change of degron read counts: -0.311
compound: thalidomide
  log2 fold change of degron read counts: -2.41

B18: 46F_47H_49P_50Q_52G_53A_54C_55F_67L_, Q9UKT9 (peptide)
chain: FHCPQCGACFTQKGNLLRHIKL
[1]
  log2 fold change of degron read counts: -0.735
[2]
  log2 fold change of degron read counts: -0.785
[3]
  log2 fold change of degron read counts: 0.174
compound: thalidomide
  log2 fold change of degron read counts: -1.82

B19: 46F_47K_49P_50V_52G_53A_54A_55F_67L_, Q9UKT9 (peptide)
chain: FKCPVCGAAFTQKGNLLRHIKL
[1]
  log2 fold change of degron read counts: 1.7
[2]
  log2 fold change of degron read counts: -0.2
[3]
  log2 fold change of degron read counts: -1.11
compound: thalidomide
  log2 fold change of degron read counts: 0.798

B20: 46F_47E_49E_50I_52G_53H_54P_55F_67L_, Q9UKT9 (peptide)
chain: FECEICGHPFTQKGNLLRHIKL
[1]
  log2 fold change of degron read counts: -2.97
[2]
  log2 fold change of degron read counts: -3.81
[3]
  log2 fold change of degron read counts: -1.95
compound: thalidomide
  log2 fold change of degron read counts: -1.68

B21: 46F_47W_49P_50I_52G_53H_54K_55F_67L_, Q9UKT9 (peptide)
chain: FWCPICGHKFTQKGNLLRHIKL
[1]
  log2 fold change of degron read counts: -0.246
[2]
  log2 fold change of degron read counts: -0.231
[3]
  log2 fold change of degron read counts: -0.673
compound: thalidomide
  log2 fold change of degron read counts: -0.717

B22: 46F_47F_49P_50I_52G_53R_54W_55F_67L_, Q9UKT9 (peptide)
chain: FFCPICGRWFTQKGNLLRHIKL
[1]
  log2 fold change of degron read counts: 1.04
[2]
  log2 fold change of degron read counts: 1
[3]
  log2 fold change of degron read counts: -0.146
compound: thalidomide
  log2 fold change of degron read counts: -0.692

B23: 46F_47V_49E_50I_52G_53H_54P_55F_67L_, Q9UKT9 (peptide)
chain: FVCEICGHPFTQKGNLLRHIKL
[1]
  log2 fold change of degron read counts: -1.95
[2]
  log2 fold change of degron read counts: -1.66
[3]
  log2 fold change of degron read counts: -1.45
compound: thalidomide
  log2 fold change of degron read counts: -0.105

B24: 46F_47I_49E_50I_52G_53A_54C_55F_67L_, Q9UKT9 (peptide)
chain: FICEICGACFTQKGNLLRHIKL
[1]
  log2 fold change of degron read counts: -0.122
[2]
  log2 fold change of degron read counts: 2.02
[3]
  log2 fold change of degron read counts: 2.45
compound: thalidomide
  log2 fold change of degron read counts: 2.64

B25: 46F_47L_49E_50I_52G_53A_54C_55F_67L_, Q9UKT9 (peptide)
chain: FLCEICGACFTQKGNLLRHIKL
[1]
  log2 fold change of degron read counts: 1.19
[2]
  log2 fold change of degron read counts: -0.209
[3]
  log2 fold change of degron read counts: 1.6
compound: thalidomide
  log2 fold change of degron read counts: 1.57

B26: 46F_47N_49E_50I_52G_53A_54C_55F_67L_, Q9UKT9 (peptide)
chain: FNCEICGACFTQKGNLLRHIKL
[1]
  log2 fold change of degron read counts: 2.72
[2]
  log2 fold change of degron read counts: 0.812
[3]
  log2 fold change of degron read counts: 0.513
compound: thalidomide
  log2 fold change of degron read counts: 0.0996

B27: 46F_47A_49E_50I_52G_53A_54C_55F_67L_, Q9UKT9 (peptide)
chain: FACEICGACFTQKGNLLRHIKL
[1]
  log2 fold change of degron read counts: 3.71
[2]
  log2 fold change of degron read counts: 2.6
[3]
  log2 fold change of degron read counts: 1.54
compound: thalidomide
  log2 fold change of degron read counts: 0.745

B28: 46F_47F_49E_50I_52G_53A_54C_55F_67L_, Q9UKT9 (peptide)
chain: FFCEICGACFTQKGNLLRHIKL
[1]
  log2 fold change of degron read counts: 3.78
[2]
  log2 fold change of degron read counts: 3.84
[3]
  log2 fold change of degron read counts: 2.33
compound: thalidomide
  log2 fold change of degron read counts: 1.61

B29: 46F_47H_49E_50I_52G_53A_54C_55F_67L_, Q9UKT9 (peptide)
chain: FHCEICGACFTQKGNLLRHIKL
[1]
  log2 fold change of degron read counts: 2.97
[2]
  log2 fold change of degron read counts: 2.54
[3]
  log2 fold change of degron read counts: 1.42
compound: thalidomide
  log2 fold change of degron read counts: 0.134

B30: 46F_47W_49E_50I_52G_53A_54C_55F_67L_, Q9UKT9 (peptide)
chain: FWCEICGACFTQKGNLLRHIKL
[1]
  log2 fold change of degron read counts: 3.85
[2]
  log2 fold change of degron read counts: 3.79
[3]
  log2 fold change of degron read counts: 2.77
compound: thalidomide
  log2 fold change of degron read counts: 1.16
